From PubChem BioAssay AID1159580 (chemical genetic matrix, 2015)
Values joined by “and” are separate entries in the source; they are usually repeats but may differ in a detail not shown here. Identical values can stand only once. Among all 5,500 compounds or so, about 2,000 (36%) were called active. About 18% were inconclusive and are not listed. Cut-off read from the data, not from the text of the source: active = normalized growth mostly below about 0.91 (no sharp cut-off); inconclusive = no clear call, values can overlap the other calls; inactive = mostly above about 0.92. The list shows a part of the results.

Experiment: chemical genetic growth profiling, strain panel (AID 1159580);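 note: tested at 20 µM; growth read once vehicle control cultures reached saturation at 30 °C; 1 = growth at the plate median or of vehicle wells; lower values mean less growth of the strain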
Conditions: S. cerevisiae deletion strains, growth OD

Measured: normalized growth

OCc1ccccc1O
inactive: locus YAL021C, strain ccr4, hits give low values 1.02 | locus YAL026C, strain drs2, hits give low values 1.02 | locus YAL030W, strain snc1, hits give low values 1 | locus YBL061C, strain skt5, hits give low values 1.03 | locus YBR009C, strain hhf1, hits give low values 1.02 | locus YBR021W, strain FUR4, hits give low values 1.02 | locus YBR023C, strain chs3, hits give low values 1.02 | locus YBR171W, strain sec66, hits give low values 1.01 | locus YBR229C, strain ROT2, hits give low values 1.02 | locus YBR231C, strain swc5, hits give low values 1.03 | locus YBR279W, strain paf1, hits give low values 1.03 | locus YCL011C, strain gbp2, hits give low values 1.03 | locus YCL016C, strain dcc1, hits give low values 1.02 | locus YCL029C, strain bik1, hits give low values 0.995 | locus YCL069W, strain vba3, hits give low values 1 | locus YCR088W, strain abp1, hits give low values 1.04 | locus YDL005C, strain med2, hits give low values 1.02 | locus YDL035C, strain GPR1, hits give low values 1.02 | locus YDL040C, strain nat1, hits give low values 1.01 | locus YDL074C, strain BRE1, hits give low values 1.04 | locus YDL101C, strain DUN1, hits give low values 1.02 | locus YDL134C, strain PPH21, hits give low values 1.02 | locus YDL185W, strain tfp1, hits give low values 0.992 | locus YDL192W, strain arf1, hits give low values 0.991 | locus YDR001C, strain nth1, hits give low values 1.02 | locus YDR069C, strain doa4, hits give low values 1.03 | locus YDR101C, strain arx1, hits give low values 0.987 | locus YDR137W, strain rgp1, hits give low values 1.02 | locus YDR150W, strain NUM1, hits give low values 1.02 | locus YDR159W, strain sac3, hits give low values 1.05 | locus YDR162C, strain NBP2, hits give low values 1 | locus YDR195W, strain ref2 1.02 | locus YDR297W, strain sur2, hits give low values 1.02 | locus YDR318W, strain mcm21, hits give low values 0.992 | locus YDR334W, strain swr1, hits give low values 1.03 | locus YDR335W, strain msn5, hits give low values 1.03 | locus YDR388W, hits give low values 0.991 | locus YDR392W, strain spt3, hits give low values 1.03 | locus YDR502C, strain sam2, hits give low values 0.988 | locus YEL003W, strain gim4, hits give low values 1.02 | locus YEL037C, strain rad23, hits give low values 1 | locus YEL061C, strain CIN8 (second series), hits give low values 1.01 | locus YEL061C, strain CIN8, hits give low values 1.01 | locus YER015W, strain faa2, hits give low values 0.998 | locus YER016W, strain bim1, hits give low values 1.03 | locus YER110C, hits give low values 0.995 | locus YER111C, strain swi4, hits give low values 0.997 | locus YER155C, strain BEM2 (second series), hits give low values 1.05 | locus YER155C, strain BEM2, hits give low values 1.02 | locus YER167W, strain BCK2, hits give low values 1.01 | locus YFR010W, strain ubp6, hits give low values 1.02 | locus YGL078C, strain dbp3, hits give low values 0.978 | locus YGL086W, strain mad1, hits give low values 1.01 | locus YGL167C, strain pmr1, hits give low values 1.02 | locus YGL173C, strain kem1, hits give low values 1.02 | locus YGL227W, strain vid30, hits give low values 1.03 | locus YGL240W, strain doc1, hits give low values 1.05 | locus YGL248W, strain PDE1, hits give low values 1.02 | locus YGL253W, strain hxk2, hits give low values 1.02 | locus YGR135W, strain pre9, hits give low values 0.982 | locus YGR252W, strain gcn5, hits give low values 0.994 | locus YHR013C, strain ard1, hits give low values 1.06 | locus YHR027C, strain rpn1, hits give low values 1.02 | locus YHR030C, strain SLT2, hits give low values 1.01 and 1.09 | locus YHR079C, strain IRE1 (second series), hits give low values 0.977 | locus YHR079C, strain IRE1, hits give low values 1.09 | locus YHR094C, strain hxt1, hits give low values 0.982 | locus YHR129C, strain ARP1, hits give low values 1.02 | locus YHR142W, strain chs7, hits give low values 1.03 | locus YHR200W, strain rpn10, hits give low values 0.995 | locus YIL066C, strain RNR3, hits give low values 1.02 | locus YIL073C, strain SPO22, hits give low values 0.949 | locus YIL125W, strain kgd1, hits give low values 0.993 | locus YIR030C, strain dcg1, hits give low values 0.989 | locus YJL092W, strain hpr5, hits give low values 1.02 | locus YJL095W, strain BCK1 (second series), hits give low values 1.02 | locus YJL095W, strain BCK1, hits give low values 1.02 and 1.04 | locus YJL115W, strain asf1, hits give low values 1.03 | locus YJL129C, strain trk1, hits give low values 1.01 | locus YJL134W, strain LCB3, hits give low values 1.02 | locus YJL154C, strain vps35, hits give low values 1.02 | locus YJL164C, strain tpk1, hits give low values 1.02 | locus YJL166W, strain qcr8, hits give low values 1.02 | locus YJL168C, strain set2, hits give low values 0.99 | locus YJL187C, strain SWE1 (second series), hits give low values 1.02 | locus YJR043C, strain POL32, hits give low values 1.02 | locus YJR066W, strain TOR1, hits give low values 1.01 | locus YJR075W, strain HOC1, hits give low values 1.02 | locus YKL009W, strain mrt4, hits give low values 0.988
